AMPAR-TARP mod: modulators of GluA2-stargazin AMPA receptor complexes, primary screen, cell-based, membrane potential dye. HEK293 GluA2+stargazin, membrane potential dye (FDSS), glutamate EC50; hits were called plate by plate, in both directions. calls only at 30 µM. 3.5% of 40,000 active. AID 1259245, 2017;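 active = any of four per-well response measures lying three or more SD from its plate-wide compound average, in either direction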
GIRK2 activator: activators of NPY4-receptor-primed GIRK2 channels, summary, cell-based, HEK293, thallium flux | G protein-activated inward rectifier potassium channel 2 (Homo sapiens), P48051 | HEK293 GIRK2/NPY4 cells, thallium flux fluorescence | AID 1259324, 2017 | 34,000 tested, under 10 active | activation (% efficacy), % for hits at 37.5 µM;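 active = primary screen hit, no activity in plain HEK293 cells, and in GIRK2-only cells above 5% efficacy rising with concentration; inactive = the rest, including fluorescent compounds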;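 also: efficacy is normalized control-subtracted fluorescence 15 s after thallium addition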
Target sequence (P48051 whole entry, looked up): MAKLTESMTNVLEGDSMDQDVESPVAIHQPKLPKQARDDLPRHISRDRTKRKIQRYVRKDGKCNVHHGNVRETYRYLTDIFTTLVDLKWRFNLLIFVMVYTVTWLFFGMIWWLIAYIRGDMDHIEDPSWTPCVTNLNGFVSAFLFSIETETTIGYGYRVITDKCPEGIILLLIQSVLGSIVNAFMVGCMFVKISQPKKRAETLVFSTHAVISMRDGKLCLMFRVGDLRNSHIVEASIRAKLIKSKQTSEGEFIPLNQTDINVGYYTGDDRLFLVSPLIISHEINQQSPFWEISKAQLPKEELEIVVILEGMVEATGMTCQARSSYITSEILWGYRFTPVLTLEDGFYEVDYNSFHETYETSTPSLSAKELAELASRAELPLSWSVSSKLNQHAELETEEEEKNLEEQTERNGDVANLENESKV
Each line names hits and unclear results; the compound was inactive in the other large screens. This is one part of a sample in which hits are shown more often than they occur.

O=S(=O)(c1ccccc1)c1nc(-c2ccccc2Cl)oc1N1CCCC1	AMPAR-TARP mod active
COc1cc(/C=C/C(=O)Nc2nnc(-c3ccn(C)n3)o2)cc(OC)c1OC	AMPAR-TARP mod active
COc1ccc(-c2cc3c(=O)n(Cc4nc(-c5ccc(OC)cc5)no4)ccn3n2)cc1	none (no result: AMPAR-TARP mod)
CNC(=O)CSc1nc(-c2ccccc2)c(NC(=O)CC(C)(C)C)s1	none
CCOc1ccc(-n2nnnc2SC(C)C(=O)Nc2cccc(C(C)=O)c2)cc1 (stereo unspecified)	AMPAR-TARP mod active (no result: GIRK2 activator)
COC(=O)Cn1c(-c2ccccc2)cn2c3c(=O)n(C)c(=O)n(C)c3nc12	AMPAR-TARP mod active
O=C(Nc1ccccc1Cl)c1ccc(=O)n(Cc2ccccc2F)c1	none
COc1ccccc1N1CCCn2c1nc1c2c(=O)n(Cc2ccccc2F)c(=O)n1C	none (no result: GIRK2 activator)
COc1ccccc1OCC(=O)Nc1ccc2c(c1)N(C(=O)C(C)(C)C)CC2	AMPAR-TARP mod active
CC12CCC(C(=O)Nc3ccccc3N3CCOCC3)(CC1=O)C2(C)C (stereo unspecified)	none
COc1cc(C(C)=O)ccc1OCC(=O)Nc1ccc(-c2cn3ccsc3n2)cc1	none
NC(=O)c1oc2ccccc2c1NC(=O)C(=O)NCCCO	none
COC(=O)C1CCN(C(=O)C(=O)Nc2c3c(nn2-c2ccccc2)CS(=O)(=O)C3)CC1	none
O=C(CC(c1ccccc1)c1ccccc1)Nc1ccc(CC(=O)N2CCC(O)CC2)cc1	none (no result: AMPAR-TARP mod)
Cc1ccc(S(=O)(=O)NCc2ccccc2)c(C)c1N(C)S(=O)(=O)c1ccc(Cl)cc1	none (no result: GIRK2 activator)
O=C(Nc1ccccc1C(F)(F)F)c1ccc(=O)n(Cc2ccccc2F)c1	AMPAR-TARP mod active
O=S(=O)(CCCOc1ccc2c(c1)OCO2)NCCc1c[nH]c2ccccc12	none
O=C1CCCC2=C1C(c1cccc(F)c1)c1c([nH]c(=S)[nH]c1=O)N2 (stereo unspecified)	none (no result: GIRK2 activator)
COc1ccc(C)cc1S(=O)(=O)Nc1ccc2c(c1)N(C(=O)C(C)(C)C)CC2	none
CCS(=O)(=O)N1CCCc2cc(NC(=O)NCc3ccccc3)ccc21	none
CC(C)n1nccc1-c1nnc(NC(=O)c2ccc(Cl)cc2Cl)o1	none
COc1ccc(C(=O)Nc2nnc(-c3ccc(OC)c(OC)c3)o2)cc1OC	AMPAR-TARP mod active
O=C(/C=C/c1cc2cc3c(cc2nc1Cl)OCO3)C1CC1	AMPAR-TARP mod active (no result: GIRK2 activator)
FC(F)(F)c1ccccc1Nc1nc(=S)[nH]c2ccccc12	none
O=C(N1CCC(Cn2cccn2)CC1)C1(c2ccccc2)CCOCC1	AMPAR-TARP mod active
Cc1ccc(-n2ccnc2N2CCN(C(=O)CCCc3ccccc3)CC2)cc1	AMPAR-TARP mod active
Nc1c(C(=O)N2CCCC2)sc(=S)n1CC1CCCO1 (stereo unspecified)	none
COc1cccc(C(=O)Nc2ccc3nc(C)n(-c4ccc(C)cc4)c(=O)c3c2)c1	none (no result: GIRK2 activator)
O=S(=O)(NCCOc1ccc(-c2ccc(F)cc2)nn1)c1ccc(C(F)(F)F)cc1	none
COC(=O)c1ccc(CSc2c(CC(C)C)cnc3c2c(=O)n(C)c(=O)n3C)cc1	none (no result: GIRK2 activator)
O=S(=O)(c1c(F)cccc1F)N(CCc1ccccc1)Cc1ccccn1	none
COc1ccc(-c2nnc(NC(=O)c3cc(C)nn3C)o2)cc1OC	AMPAR-TARP mod active
CCOc1ccc(Cl)cc1S(=O)(=O)N1CCCC(C)C1 (stereo unspecified)	AMPAR-TARP mod active (no result: GIRK2 activator)
Cc1oc(-c2ccccc2)nc1COC(=O)c1nnn(-c2ccc(Cl)cc2)c1C	none (no result: GIRK2 activator)
COc1ccc(-c2nnc(NC(=O)c3ccn(C)n3)o2)cc1OC	none
CC(C)N(CC#CCNS(=O)(=O)c1cc(F)ccc1F)C(C)C	none (no result: GIRK2 activator)
CCN(CC)C(=O)Cn1cc(C(=O)C(=O)N(Cc2ccccc2)C(C)C)c2ccccc21	AMPAR-TARP mod active (no result: GIRK2 activator)
COc1ccc(OC)c(NC(=O)c2nn(-c3ccc(F)cc3)cc2OCc2ccccc2)c1	none
COc1cc(OC)cc(C(=O)Nc2nnc(-c3ccc(OC)cc3OC)o2)c1	none (no result: GIRK2 activator)
CC(=O)N1CCc2c(sc(NC(=O)c3ccc(Cl)cc3)c2-c2nc3ccccc3s2)C1	none (no result: GIRK2 activator)
CCN1CCN(c2nc3c(c(=O)n(C)c(=O)n3C)n2CC(O)COc2ccccc2)CC1 (stereo unspecified)	none (no result: GIRK2 activator)
O=S(=O)(c1ccccc1)c1cc2ccccc2oc1=Nc1ccccc1F	none
COc1ccc(Cl)cc1S(=O)(=O)Nc1ccc2c(c1)N(C(=O)C(C)(C)C)CC2	AMPAR-TARP mod active
O=C(c1cccc(S(=O)(=O)N2CCOCC2)c1)N1CCCc2ccccc21	none (no result: GIRK2 activator)
O=C(Cn1c(=O)n(C2CC2)c(=O)c2nscc21)Nc1ccc(F)c(Cl)c1	AMPAR-TARP mod active
COc1ccc(S(=O)(=O)CCCC(=O)N2CCN(c3ccccc3)CC2)cc1	none (no result: GIRK2 activator)
CC(=O)c1sc2nc(-c3ccco3)c3c(c2c1N)CCCC3	AMPAR-TARP mod active (no result: GIRK2 activator)
Cc1c(C)n2c3c(=O)n(CC(N)=O)c(=O)n(C)c3nc2n1-c1ccc(Br)cc1	none (no result: GIRK2 activator)
CC(=O)Nc1cccc(NC(=O)CN2C(=O)c3ccccc3S2(=O)=O)c1	none
COc1ccc(N(Cc2ccccc2)S(=O)(=O)c2ccc3nncn3c2)cc1	none
CN1CCOc2ccc(NS(=O)(=O)c3ccccc3)cc2C1=O	AMPAR-TARP mod active (no result: GIRK2 activator)
C=CCNC(=S)N1CCNC(=O)C1CC(=O)Nc1cccc(Cl)c1 (stereo unspecified)	none (no result: GIRK2 activator)
O=C(CN1C(=O)c2ccccc2S1(=O)=O)NC1CCCCCC1	none
CCOc1ccccc1NC(=O)c1nnn(-c2cccc(C(F)(F)F)c2)c1N	none
CCC(CC)C(=O)NCCNc1ccc(Nc2cccc(C)n2)nn1	AMPAR-TARP mod active
CC(C)c1cc(-n2ccnc2)n2ncc(-c3ccccc3)c2n1	none
Cc1cc2nc(N(CCN3CCOCC3)C(=O)c3ccco3)sc2cc1C	none
O=C(Nc1cccc(C(F)(F)F)c1)C1CC(=O)N(c2ccc(F)cc2)C1 (stereo unspecified)	AMPAR-TARP mod active (no result: GIRK2 activator)
O=C(NCCc1c[nH]c2ccccc12)c1cc2n(n1)C(C(F)(F)F)CC(c1ccco1)N2 (stereo unspecified)	AMPAR-TARP mod active (no result: GIRK2 activator)
COc1c(C)cc(S(=O)(=O)NCC(c2ccsc2)N2CCc3ccccc3C2)cc1C (stereo unspecified)	none
COCCNC(=O)CN1CCN(c2nccn2-c2cccc(Cl)c2)CC1	none
Cc1ccc(OCC(O)Cn2c(N3CCC(C)CC3)nc3c2c(=O)n(C)c(=O)n3C)cc1C (stereo unspecified)	none (no result: GIRK2 activator)
O=C(NCC1(c2cccs2)CCOCC1)C(=O)NC1CCCC1	none (no result: GIRK2 activator)
COc1ccc(C(=O)Nc2nnc(-c3ccc(SC)cc3)o2)cc1OC	none
CCC(CC)C(=O)Oc1c(S(=O)(=O)c2ccc(C)cc2)c(C)nn1C(C)(C)C	none (no result: GIRK2 activator)
O=C(c1ccc(Cl)c(S(=O)(=O)N2CCOCC2)c1)N1CCc2ccccc21	AMPAR-TARP mod active (no result: GIRK2 activator)
O=C(c1cc2cc([N+](=O)[O-])ccc2s1)N(CCN1CCOCC1)c1nc2ccc(F)cc2s1	AMPAR-TARP mod active (no result: GIRK2 activator)
O=C(CCCn1c(SCc2cccc([N+](=O)[O-])c2)nc2ccccc2c1=O)N1CCCC1	AMPAR-TARP mod active
COc1ccc(OC2OC3COC(c4ccccc4)OC3C(O)C2NC(C)=O)cc1 (stereo unspecified)	none (no result: GIRK2 activator)
COc1cc(C(=O)Nc2nnc(-c3cc(C)n(C)n3)o2)cc(OC)c1OC	AMPAR-TARP mod active
COc1ccc(S(=O)(=O)N2CCCCC2CC(=O)NCc2ccccc2OC)cc1 (stereo unspecified)	none (no result: GIRK2 activator)
CN(C)C(CNC(=O)c1c(F)cccc1F)c1cccc2ccccc12 (stereo unspecified)	AMPAR-TARP mod active (no result: GIRK2 activator)
COc1ccc(-c2nnc3ccc(OCCNC(=O)c4ccco4)nn23)cc1	AMPAR-TARP mod active

From PubChem BioAssay
